# Bioassay records from PubChem BioAssay.
# HCV inh – blocks hepatitis C virus; Huh7.5.1 HCVcc-Cre infection, luciferase reporter, 44 h; Potency, µM (highest dose often 41.8 µM), inactives show at the top dose activity change, negative = inhibition, most hits filed as inhibitors; 340,000 tested, 3.4% active; further: potency means the concentration at half of the fitted maximal effect
#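 Luciferase read-out (15 sec integration) after a 15 min room-temperature substrate step quantifies HCVcc-Cre infection. Cells, 1,000 per well, had compound added 4 h post-plating, then virus at ~0.5 moi, and were cultured 44 h.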
# FMDV antiviral – blocks foot and mouth disease virus; FMDV antiviral cell-based qHTS; 410,000 tested, 1.2% active; Potency, µM (series often up to 57.9 µM), for the others: at the top dose activity change, negative = inhibition, usual class: inhibitors; AID 1159524; calls by dose curve; tested in HEK293T cells; further: read-out not given here; potency means the concentration at half of the fitted maximal effect; nearly all actives have a fitted effect of over 45% in size
# AmpC inh no detg – AmpC beta-lactamase inhibition without detergent; AmpC nitrocefin hydrolysis, absorbance 480 nm, 0.0001% Triton; P00811; 330,000 tested, 0.52% active; Potency, µM (series often up to 57.1 µM), for the others: top-dose activity change, negative = inhibition, actives largely listed as inhibitors;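 further: potency means the concentration at half of the fitted maximal effect; plate controls were no compound for no effect and no enzyme for full effect; nearly all actives have a fitted effect of over 20% in size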
# Target sequence (P00811 whole entry, looked up): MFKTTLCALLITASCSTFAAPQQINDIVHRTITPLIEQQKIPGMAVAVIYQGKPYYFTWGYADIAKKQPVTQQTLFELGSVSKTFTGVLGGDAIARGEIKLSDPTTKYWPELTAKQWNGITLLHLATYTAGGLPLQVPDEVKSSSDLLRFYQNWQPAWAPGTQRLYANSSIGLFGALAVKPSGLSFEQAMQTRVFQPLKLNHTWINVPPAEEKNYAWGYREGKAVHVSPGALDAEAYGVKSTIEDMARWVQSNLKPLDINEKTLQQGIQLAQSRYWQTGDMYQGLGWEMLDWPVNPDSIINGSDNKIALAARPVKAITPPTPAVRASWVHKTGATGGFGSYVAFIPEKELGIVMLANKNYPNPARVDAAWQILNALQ
#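 20 mM phosphate pH 7.0 + 0.01% (detergent screen) or 0.0001% Triton X-100; 5.3 nM AmpC reagent; cpd preinc 15 min RT; nitrocefin (800 uM stock) to start; A480 q20 s × 4 min; Activity was normalised to no-enzyme and no-compound control wells.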
# AmpC inh detg – blocks E. coli AmpC beta-lactamase in detergent assay | 370,000 tested, 0.041% active | Potency, µM (titrated, usually from 114 µM), for inactives: top-dose activity change, negative = inhibition, actives largely listed as inhibitors | AmpC hydrolysis of nitrocefin, absorbance 480 nm, 0.01% Triton;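 further: potency means the concentration at half of the fitted maximal effect; 0% = no-compound wells and -100% = no-enzyme wells; nearly all actives have a fitted effect of over 25% in size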
#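 20 mM phosphate pH 7.0 + 0.01% (detergent screen) or 0.0001% Triton X-100; 5.3 nM AmpC reagent; cpd preinc 15 min RT; nitrocefin (800 uM stock) to start; A480 q20 s × 4 min; Activity was normalised to no-enzyme and no-compound control wells.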
# HCMV antiviral – human cytomegalovirus inhibition | HFF cells, HCMV-luciferase reporter, 72 h; stronger effect = lower value | activity change, negative = inhibition, % at 57.5 µM | 410,000 tested, 4.5% active | AID 1259415; in the data active means activity change below about -60%; inconclusive means no clear call, values can overlap the other calls; inactive means above about -39%
#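 Two-dose cell screen: HFF monolayers treated with compounds and infected with luciferase-expressing HCMV at 1 PFU/cell, 72 h at 37C, then lysed for luciferase measurement.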
# * hit, by the source's call; ? = inconclusive; . = not tested or not shown. An excerpt weighted towards active compounds, which were near 7.3% of everything screened. Unless noted, the call rests on the fitted dose curve; in most records, active means well fitted curve in the direction sought with a large enough effect; inconclusive means small, poorly fitted or top-dose-only effect, or another doubt; inactive means no such curve, though single readings can be large; an effect the other way counts as inactive or inconclusive. Unless noted, on the % scale 0 is the no-effect control and ±100 the full control effect.
SMILES,HCV inh,FMDV antiviral,AmpC inh no detg,AmpC inh detg,HCMV antiviral
CCOc1cc(C(=O)Nc2cc(C)ccn2)cc(OCC)c1OCC,?,-30%,19%,?,-95*
Cc1ccc(NC(=O)c2cccc(OCc3c(C)noc3C)c2)cc1,?,10%,-12%,-7%,12
CC1Sc2ccc(S(=O)(=O)N3CCC(C(=O)N(C)Cc4ccco4)CC3)cc2NC1=O (stereo unspecified),?,?,40%,1%,-20
CNC(=O)[C@@H]1C[C@@H](NCc2cccc(Oc3ccccc3)c2)CN1C(C)C,.,-13%,.,.,.
COc1ccccc1C(=O)N1CCOc2ccc(CN3CCN(Cc4ccccn4)CC3)cc2C1,.,-7%,.,.,.
Cc1ccc2ccc(C(Nc3ccccc3)c3ccccc3)c(O)c2n1 (stereo unspecified),.,-10%,.,.,-22
O=C1c2cccc3c([N+](=O)[O-])ccc(c23)C(=O)N1Cc1cccnc1,?,-4%,8%,2%,-73*
COc1ccc(N2C(=O)/C(=C/C=C/c3ccccc3[N+](=O)[O-])C(=O)NC2=S)cc1,22%,22µM*,-59%,-9%,0
O=S(=O)(Nc1ccc(Cc2ccncc2)cc1)c1ccc(Cl)s1,0%,-20%,-32%,-1%,26
Cc1cc(C)cc(N(C(=O)CNS(=O)(=O)c2ccccc2)C(C(=O)NCc2ccccc2)c2ccc(C)o2)c1 (stereo unspecified),23%,-10%,-25%,2%,2
O=C1CCN(S(=O)(=O)c2ccccc2)CCN1CCOCc1ccc(C(F)(F)F)cc1,10µM*,?,99%,2%,-34
FC(F)(F)c1nc2nc(Cl)c(Cl)nc2[nH]1,.,-10%,.,.,-27
Cc1cc2c(cc1C)NC(CC(=O)NCc1ccccc1)C(=O)N2 (stereo unspecified),?,58%,-26%,?,-109*
O=C1Nc2ccccc2C1(c1ccccc1)c1ccccc1,?,?,-33%,2%,45
O=C(CNS(=O)(=O)c1ccccc1)N/N=C/c1ccccc1[N+](=O)[O-],-2%,-11%,-22%,4%,-65*
N#CC(=C(O)COC(=O)Cc1c[nH]c2ccccc12)c1nc2ccccc2[nH]1,-24%,12%,.,.,-6
Cc1ccc(C(=O)Nc2cnc3ccccc3c2)cc1,-14%,3.5µM*,-27%,-6%,-81*
Cc1c(N2C(=O)/C(=C/c3ccccc3)SC2=S)c(=O)n(-c2ccccc2)n1C,-6%,-30%,5%,-10%,?
CCCCc1c(-c2ccc(OC)cc2)ncn1CCc1ccccc1OC,.,22µM*,.,.,-85*
CN(CCCN1c2ccccc2CCc2ccccc21)CC(=O)c1ccc(Cl)cc1,.,4%,.,.,.
CC(C)[C@@H](C)/C=C/[C@@H](C)[C@H]1CC[C@@H]2[C@]1(C)CCC1[C@]23C=C[C@]2(C[C@@H](O)CC[C@]12C)N(C(=O)Cc1ccccc1)O3 (stereo partly specified),.,.,.,.,28
CC(C)c1ccc(CN(C(=O)c2cccs2)C2CCS(=O)(=O)C2)cc1 (stereo unspecified),6%,?,54%,-10%,-69*
O=C(Cn1cc2c(n1)CCCC2)NCc1ccccn1,24%,0%,3.5µM*,-16%,32
Cc1ccccc1-c1nnc(C2CCN(S(=O)(=O)c3ccc(Cl)cc3)CC2)o1,.,-18%,.,10%,-104*
CC(c1ccon1)N(C)C(=O)c1cnn(-c2ncc3c(n2)-c2ccccc2CC3)c1C1CC1 (stereo unspecified),.,25%,.,.,.
O=C(Nc1ccc(OCC(F)(F)C(F)F)c(C(F)(F)F)c1)c1ccc(Cl)cc1,7.9µM*,?,.,.,-95*
O=C(Nc1cc(Sc2ccccn2)cc([N+](=O)[O-])c1)c1cccc(F)c1,?,32µM*,-36%,0%,-67*
CCOC(=O)N1CCc2c(sc(NCc3cccc(F)c3)c2C(=O)Nc2ccc(OC)cc2OC)C1,.,-9%,.,-2%,-87*
Cc1cccc(-n2c(SCC(N)=O)nc3c(c2=O)C2(CCCC2)Cc2ccccc2-3)c1,?,?,-20%,-14%,?
O=C(Cc1ccc(Br)cc1)NC1CCCc2ccccc21 (stereo unspecified),-27%,8%,-22%,-1%,12
